From PubChem BioAssay
An excerpt weighted towards active compounds, which were near 2.5% of everything screened.
CRFBP-R2 agonist: agonists of CRF-BP/CRF-R2 complex, primary screen, cell-based, HEK293, calcium dye fluorescence, uHTS. calcium dye fluorescence (FLIPR); percent of saturating CRF peptide response. activation, % at 13.2 µM. 0.46% of 350,000 active. AID 588473, 2011. CRF-binding protein / CRF receptor 2 complex (human);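 active = activation of at least 50%, plus an integration ratio under a set limit after plate pattern correction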
Cardio protect: cardioprotection against H2O2-induced cell death, primary screen, uHTS, H9c2 cells, ATPLite luminescence | 0.63% of 360,000 active | protection from H2O2 cell death, % at 20 µM | H9c2 cardiomyocytes, H2O2 injury protection, 2 h;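 active = compounds giving at least 50% protection of heart cells from peroxide-induced death in the single-dose screen, raw or plate-pattern-corrected value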
CRFBP-R2 block: antagonists of CRF-BP/CRF-R2 complex, primary screen, cell-based, HEK293, calcium dye fluorescence, uHTS. CRF-induced calcium fluorescence. inhibition, % at 11.8 µM. 0.59% of 350,000 active. AID 588475, 2011;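 active = inhibition of the ligand-induced calcium signal above about 50% at the single tested concentration, limit read from the data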
H9c2 TAG inh: inhibitors of triacylglycerol accumulation, primary screen, cell-based, uHTS, fluorescence, H9c2; H9c2 cells, Nile Red lipid (TAG) fluorescence; cells loaded with 200 µM oleic acid; inhibition, % at 12.5 µM; 0.66% of 230,000 active; AID 651582, 2012;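 active = pattern-corrected inhibition of lipid staining of at least 50% with the nuclear-stain viability signal not falling by more than 50%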
SKN-1 inh: suppressors of acrylamide-induced Pgst-4::GFP reporter in worms, primary screen, SKN-1 inhibitor project, whole organism, uHTS, GFP/RFP fluorescence ratio, strain VP596; C. elegans VP596 Pgst-4::GFP/RFP ratio, 24 h; inhibition, % at 21.8 µM; 0.49% of 360,000 active;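 active = interference check ratio from 0.5 to 1.5 plus GFP to RFP signal ratio inhibition reaching or exceeding a fixed threshold, cut at about 30% in these data, passing the limit was not always enough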
iPSC survival up: enhancers of single-cell hiPSC survival, primary screen, ATPlite luminescence; 0.044% of 360,000 active; survival enhancement, % at 20 µM; 100% = ROCK inhibitor wells, 0% = DMSO; in the data active = survival enhancement above about 18%;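 note: cells exposed to compounds for 16 hours before the ATP read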
Of the large screens only hits and unclear results are named; the others gave an inactive call.

CC1Sc2ccc(S(=O)(=O)N3CCC(C(=O)NCCc4ccccc4)CC3)cc2NC1=O (stereo not drawn)	none (no result: H9c2 TAG inh)
COc1cccc2sc(Nc3nnc(-c4ccccc4Cl)o3)nc12	CRFBP-R2 agonist 76.6
Cc1cc(N2CCOCC2)nc(N)n1	CRFBP-R2 agonist 164
O=C(NC1CCCCC1)C(c1ccc2ncccc2c1)N(Cc1ccccc1)C(=O)c1ccc2c(c1)OCCO2 (stereo not drawn)	Cardio protect 53 (no result: H9c2 TAG inh)
CCCn1c(=S)[nH]c2sc3c(c2c1=O)CCCC3	none (no result: H9c2 TAG inh)
COc1ccccc1-c1ccc(SCc2cccc(F)c2)nn1	CRFBP-R2 block 53
CC1CCCCC1N1CN=C(Nc2nc3ccccc3s2)NC1 (stereo not drawn)	SKN-1 inh 56 (no result: H9c2 TAG inh)
CCC1(CC)C(C#N)C(=O)NC(=O)C1C#N (stereo not drawn)	none
CCOCCn1c(COc2ccccc2)nc2ccccc21	SKN-1 inh 39.6
O=c1ccc(-c2ccc([N+](=O)[O-])cc2)nn1-c1ccccc1	none
CCC(=O)c1ccc(OCC(=O)Nc2ccccc2N2CCCCC2)cc1	none
CC(C)(C)C(=O)COC(=O)c1c2c(nc3ccccc13)CCC2	none (no result: H9c2 TAG inh)
Cc1c(C(=O)Nc2nc(-c3ccccn3)cs2)oc2ccccc12	Cardio protect 54
O=C(Nc1ccc2nc(-c3ccccc3)[nH]c2c1)c1cccs1	SKN-1 inh 39 (no result: H9c2 TAG inh)
Cn1c(SCC(=O)N2CCc3ccccc32)nc2cccnc21	none
COc1ccc(C(=O)NC(=S)NNC(=O)c2ccccc2C)cc1	CRFBP-R2 agonist 116
COC(=O)C1=NN(C(=O)c2cccc(Br)c2)C(O)(c2ccc(Cl)cc2)C1 (stereo not drawn)	CRFBP-R2 agonist 99.1
CCN(CC1CCCO1)C(=O)CCc1nnc(CCc2ccccc2)o1 (stereo not drawn)	none
C[C@@]12C(=O)N(Cc3ccc(-c4ccccc4)cc3)CC(=O)N1[C@H](/C=C/c1ccccc1)[C@@H]1C(=O)N(c3ccccc3)C(=O)[C@@H]12	SKN-1 inh 39.2
COc1ccc2nc3cc(Cl)ccc3c(Nc3cc(CN4CCCC4)c(O)c(CN4CCCC4)c3)c2n1	Cardio protect 50 (no result: CRFBP-R2 agonist, CRFBP-R2 block)
C=CCN(c1ccccc1)S(=O)(=O)c1cccc(C(=O)O)c1	CRFBP-R2 block 97.9
Cc1ccc(S(=O)(=O)CCC(=O)Nc2cc(Cl)ccc2-n2cncn2)cc1	CRFBP-R2 block 50.3
O=[N+]([O-])c1ccc(N2CCCCC2)cc1N1CCOCC1	none (no result: H9c2 TAG inh)
N#CC(C#N)=C(Nc1ccc(F)cc1)SCc1cccc(Br)c1	CRFBP-R2 block 69 (no result: H9c2 TAG inh)
Cc1cc(N(C)C)ccc1N=Nc1ccc2ncccc2c1	SKN-1 inh 69 (no result: H9c2 TAG inh)
O=C(O)c1cc(-c2ccc(/C=C3/SC(=S)N(Cc4ccccc4)C3=O)o2)ccc1Cl	CRFBP-R2 agonist 208.9
Cc1cnc(C)c(Nc2nc(C(N)Cc3ccc(Cl)cc3)cs2)n1 (stereo not drawn)	none (no result: CRFBP-R2 agonist, CRFBP-R2 block)
CCOc1cc2c(cc1C=O)OC(C)C2 (stereo not drawn)	none
Cc1ccc(CCNC(=O)c2coc3nc4ccccc4nc23)cc1	SKN-1 inh 37.4
O=C(CN1C(=O)CSc2ccc(S(=O)(=O)N3CCOCC3)cc21)NCCCN1CCc2ccccc2C1	none
O=C1NC(=O)C2(CCCc3c([N+](=O)[O-])cccc32)N1 (stereo not drawn)	none
N#C/C(=C\c1ccc(F)c(F)c1)C(=O)NC1CCCCC1	none (no result: H9c2 TAG inh)
CC[n+]1c(/C=C(\C)Nc2ccccc2)sc2ccccc21	none (no result: H9c2 TAG inh)
COc1cc(NC(=O)c2ccc(-c3cn[nH]c3)c3ccoc23)cc(OC)c1OC	Cardio protect 66.5 (no result: CRFBP-R2 agonist, CRFBP-R2 block)
COc1cccc(/C=N/NC(=O)c2nc(-c3ccccc3)cc(-c3ccccc3)n2)c1	Cardio protect 89
Cc1cn(CC(=O)NCc2nc3ccccc3[nH]2)c(=O)[nH]c1=O	none (no result: CRFBP-R2 agonist, Cardio protect, CRFBP-R2 block, H9c2 TAG inh)
CN1CCN(c2ncnc3c2ncn3[C@H]2CN(C)C[C@@H](CO)O2)CC1	none (no result: CRFBP-R2 agonist, CRFBP-R2 block)
Cc1ccc(-c2noc(-c3cccs3)n2)cc1	SKN-1 inh 67.5 (no result: H9c2 TAG inh)
COc1ccc2nc(N3C(=O)C(O)=C(C(=O)c4ccco4)C3c3ccc(OC)c(OC)c3)sc2c1 (stereo not drawn)	none
C#CCNC(=O)C[C@@H]1C[C@@]2(C(=O)OC)CC(C)(C)CC=C2N(CCCCCCCC)C1=O	none (no result: CRFBP-R2 agonist, Cardio protect, CRFBP-R2 block, H9c2 TAG inh, iPSC survival up)
Nc1ccc2nc(NC(=O)C3CCCCC3)sc2c1	none
CN(C)c1ccc(C(=O)C=Cc2ccc([N+](=O)[O-])cc2)cc1	none
CC1(C(=O)NS(=O)(=O)c2ccc(Cl)cc2)CCN1C(=O)C1CC1 (stereo not drawn)	none (no result: CRFBP-R2 agonist, CRFBP-R2 block)
NC(N)=NN=C1CCC(c2ccccc2)CC1 (stereo not drawn)	none (no result: H9c2 TAG inh)
CCCCc1cc(=O)oc2cc(O)ccc12	Cardio protect 52.5
Cc1cccc(/N=C/c2c(O)ccc3oc4c(c23)CCCC4)n1	Cardio protect 75.4 (no result: H9c2 TAG inh)
CC1(C(=O)Nc2ccc(Cl)c(Cl)c2)CCN1C(=O)Cc1ccc(-c2ccccc2)cc1 (stereo not drawn)	none (no result: CRFBP-R2 agonist, CRFBP-R2 block)
O=C(C[n+]1cc(-c2ccc(F)cc2)n2c1CCC2)Nc1nc(-c2ccccc2)cs1	none (no result: H9c2 TAG inh)
COCCCNc1c2c3c(cccc3[nH]c1=O)C(=O)c1ccccc1-2	CRFBP-R2 agonist 204
Cc1ccc2[nH]c(C)c(/C=C/c3cc[n+](C)cc3)c2c1	none (no result: H9c2 TAG inh)
CC(=O)Nc1ccc2[nH]c(C)cc(=O)c2c1	none
CN(C)c1ccc(/C=C/c2ccncc2)cc1	CRFBP-R2 agonist 173.0
CN(C)c1ccc(/C=C/C(=O)c2ccc(O)cc2)cc1	CRFBP-R2 agonist 156.0
CC(=O)c1c(COC(=O)c2ccc(F)cc2)nc2ccccc2[n+]1[O-]	none
CCOC(=O)COc1cccc2c(=O)n(CC(=O)N3CCc4ccccc43)ccc12	none
COc1cc(OC)c2c(-c3ccccc3)cc(=O)oc2c1C(CCN1CCOCC1)c1ccc(N(C)C)cc1 (stereo not drawn)	none
Cc1sc2nc[nH]c(=S)c2c1-c1ccccc1	Cardio protect 65.7
CCOC(=O)[C@]12CCC=C1N(Cc1ccc3c(c1)OCO3)C(=O)[C@H](CC(=O)N1CCN(C(=O)c3ccco3)CC1)C2	none (no result: CRFBP-R2 agonist, Cardio protect, CRFBP-R2 block, H9c2 TAG inh)
COc1cccc(/C=N/Nc2ncnc3scc(-c4ccccc4)c23)c1O	Cardio protect 70 (no result: H9c2 TAG inh)
CC(O)CNc1ccc(-c2n[nH]c(=O)c3ccccc23)cc1[N+](=O)[O-] (stereo not drawn)	none (no result: H9c2 TAG inh)
CCN(c1ccccc1)S(=O)(=O)c1ccc(Cl)c(NC(=O)Nc2ccc(Cl)cc2C#N)c1	CRFBP-R2 block 71 (no result: H9c2 TAG inh)
COc1ccc(OC2C(=O)N(Cc3ccc(F)cc3)C2c2cc(OC)c(OC)c(OC)c2)cc1 (stereo not drawn)	CRFBP-R2 block 122.7 (no result: H9c2 TAG inh)
COc1cc(/C=N/NC(=O)Nc2cccc3nsnc23)cc(OC)c1OC	none (no result: H9c2 TAG inh)
C[C@H](NS(=O)(=O)c1ccc2c(c1)OCCCO2)C(=O)N1CCN(Cc2ccc(C#N)cc2)CC1	none
COc1ccccc1OCCNC(=O)CCC(=O)N1CCOCC1	none
CC1(C(=O)NC(=S)NNC(=O)c2ccncc2)CCCCC1	CRFBP-R2 agonist 80.8
COc1cccc2c(=O)n(CC(=O)N3CCc4ccccc43)ccc12	CRFBP-R2 agonist 72
